From PubChem
HT1080-NT tox = kills 2HG-producing HT-1080-NT fibrosarcoma cells; HT-1080-NT fibrosarcoma viability, CellTiter-Glo ATP luminescence, 48 h; Potency, µM (series often up to 46.1 µM), for the others: top-dose activity, negative = less viability, hits mostly cytotoxic; hit rate 1.6% among 360,000;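 also: NT is the 2HG producing partner of a matched IDH1 knockdown line; 0% = DMSO-treated cells and -100% = media-only wells without cells; nearly all actives have a fitted effect of over 55% in size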
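HT-1080-NT; 750 cells/well; 5% FBS RPMI; 48 h compound, 37 degrees C; CellTiter-Glo luminescence; curve fitting and curve-class assignment.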
HT1080 IDH1KD tx = HT-1080 IDH1 knockdown cell toxicity (counter line) | HT-1080 IDH1 knockdown viability, ATP luminescence, 48 h | hit rate 2% among 360,000 | Potency, µM (titrated, usually from 46.1 µM), for the others: top-dose activity, negative = toxicity, usual class: cytotoxic;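 also: 0% = DMSO wells and -100% = cell-free medium wells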
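Cytotoxicity counter-line: IDH1KD HT-1080, 48 h, CellTiter-Glo. Curves classed by r2, magnitude and activity.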
KB-V1 cytotox = KB-V1 MDR subline cytotoxicity. KB-V1 MDR cells viability, CellTiter-Glo, 72 h. Potency, µM (series often up to 46.1 µM), usual class: cytotoxic. hit rate 3.4% among 400,000. AID 1347076; also: % is scaled to controls: 0 for no effect and ±100 for the full control effect; nearly all actives have a fitted effect of over 60% in size
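Cytotoxicity toward P-gp-expressing KB-V1 cells was determined as loss of CellTiter-Glo luminescence after 72 h at 37 degrees C. Compounds were tested in quantitative HTS format across a concentration range, with curves fitted to normalized data.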
KB-3-1 tox = KB-3-1 parental cell cytotoxicity; AID 1347075; KB-3-1 viability, CellTiter-Glo ATP luminescence, 72 h; Potency, µM (top dose mostly 46.1 µM), actives largely listed as cytotoxic; hit rate 1.4% among 400,000; also: % is scaled to controls: 0 for no effect and ±100 for the full control effect; nearly all actives have a fitted effect of over 60% in size
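Viability of parental KB-3-1 cells, measured by CellTiter-Glo luminescence, followed a 72 h incubation at 37 °C with pinned compounds in phenol-red-free DMEM containing 10% FBS.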
SW480 rerep = inducers of DNA re-replication in SW480 colon cancer cells; AID 624297; hit rate 1.8% among 340,000; SW480 DNA re-replication, Hoechst DNA content imaging, 48 h; Potency, µM (top dose mostly 46.1 µM), inactives show at the highest dose re-replication activation, hits mostly activators; also: % of control where 0% means no effect; nearly all actives have a fitted effect of over 55% in size
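Compounds, transferred as 23 nL by pin tool, were incubated with cells for 48 hr; DNA content per nucleus was then quantified by Hoechst staining and fluorescence plate imaging.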
MCF10A rerep = inducers of DNA re-replication in MCF 10A breast cells; hit rate 2.9% among 350,000; MCF 10A DNA re-replication, Hoechst nuclear intensity, 48 h; Potency, µM (doses to about 46.1 µM), without a hit: at the highest dose activity, positive = re-replication, actives largely listed as activators; also: % of control where 0% means no effect; nearly all actives have a fitted effect of over 50% in size
Starred values were filed as active, the others as inactive; i = inactive; ? = inconclusive; . = no result given; ! = not confirmed by another sample; [ ] = another dose, or the depositor's remark. A selection: hits, their analogues and other compounds. The true share with any hit is near 8%. Calls follow the shape of the dose curve; as a rule, active = well fitted curve in the direction sought with a large enough effect; inconclusive = small, poorly fitted or top-dose-only effect, or another doubt; inactive = no such curve, though single readings can be large; an effect the other way counts as inactive or inconclusive. Potency is read from the fitted curve at half-maximal effect.

SMILES	HT1080-NT tox	HT1080 IDH1KD tx	KB-V1 cytotox	KB-3-1 tox	SW480 rerep	MCF10A rerep
CC(C)OCCCn1c(=O)c2ccccc2n2c(-c3ccc(F)c(F)c3)nnc12	.	.	i	i	.	.
Cc1sc2nc(C(C)C)nc(SCC(=O)N3c4ccccc4CC3C)c2c1C (centres undefined)	8%	17%	18µM*	i	-3%	?
CCCCNC(=O)C1CCC(CNS(=O)(=O)c2c(C)cc(C)cc2C)CC1 (centres undefined)	-5%	0%	i	i	2%	-7%
CCOP(=O)(OCC)C(NC(=O)Nc1cccc(Cl)c1)c1ccccc1 (centres undefined)	-20%	-8%	i	i	8%	?
O=C(Nc1cccc2ncccc12)c1ccc(-c2ccc(Br)cc2)o1	?	?	10µM*	i	0%	1%
Cc1ccccc1-c1cc(-c2ccccc2O)n[nH]1	?	?	18µM*	?	?	?
O=Cc1c[nH]c2cccc(OCc3ccccc3)c12	-4%	-21%	i	?	9%	?
Cc1ccc(C)c(S(=O)(=O)N2CCN(C(=O)Cc3sc(C)nc3-c3ccc(F)cc3)CC2)c1	-6%	-5%	23µM*	?	2%	42%
O=C(Cn1c(=O)n(-c2ccc(F)cc2)c(=O)c2sccc21)c1ccccc1	-4%	1%	21µM*	i	-104%	-4%
CCOc1cc(C2C(C#N)=C(N)OC(C)=C2C(C)=O)c(Br)c(Br)c1OC(C)C (centres undefined)	7.3µM*	15µM*	15µM*	?	8.2µM*	16µM*
COc1cccc(C2c3[nH]c4ccccc4c3C[C@H]3C(=O)N(C)CC(=O)N23)c1 (some centres undefined)	-2%	-8%	i	i	-11%	-6%
COc1ccccc1-n1cnc2cc(NCc3cccs3)ccc21	3.7µM*	2.1µM*	?	1.2µM*	2.1µM*	1.5µM*
COc1cc2c(C(=O)NCc3ccc4c(c3)OCO4)cn(CC(C)C)c(=O)c2cc1OC	-5%	-9%	i	i	-2%	15µM*
COc1cccc(CNS(=O)(=O)c2ccc(S(=O)(=O)NC3CC3)cc2)c1	-15%	1%	i	i	-10%	1%
Cc1cccc(NCc2ccc(O)c3ncccc23)c1	18µM*	?	i	23µM*	?	?
CCC(SC1=NCCS1)C(=O)Nc1ccc(S(N)(=O)=O)cc1 (centres undefined)	0%	-24%	i	i	-87%	-2%
CC1=C(C(=O)OCc2ccccc2)C(c2cccc([N+](=O)[O-])c2)NC(=O)N1C (centres undefined)	-6%	-2%	?	i	-59%	0.82µM*
Oc1ccc(/C=N/Nc2nc(-c3cccnc3)nc3ccccc23)c(O)c1	?	?	i	i	?	?
COC(=O)c1sccc1-n1cccc1C(=O)N1CCOCC1	18%	18%	i	i	-4%	5%
O=C(OCCCN=C1NS(=O)(=O)c2ccccc21)c1ccccc1	5%	2%	i	i	-21%	?
O=C(N1CCCCC1)C12CC3CC(C1)CC(C(=O)N1CCCCC1)(C3)C2	10%	2%[9.24 µM]	?	i	-4%	5%
COc1ccc(S(=O)(=O)N(Cc2ccccc2)c2ccccc2C(=O)N2CCOCC2)cc1	23µM*	?	13µM*	?	?	?
N#C/C(=C/c1ccc(-c2ccc(S(N)(=O)=O)cc2)o1)C(=O)Nc1ccccc1	-14%	-22%	i	i	-1%	28%
CCn1c(=S)[nH]c2sc3c(c2c1=O)CCCC3	-20%	?	i	i	-1%	12%
Cc1cc(=O)n2[nH]c(-c3ccccc3)cc2n1	-1%	0%	i	i	-2%	0%
SMILES	HT1080-NT tox	HT1080 IDH1KD tx	KB-V1 cytotox	KB-3-1 tox	SW480 rerep	MCF10A rerep
COc1ccc(C(=O)NCC2OCCc3ccccc32)cc1OC (centres undefined)	-3%	2%	i	i	-9%	-2%
COc1nc(-c2ccc(C)cc2)ccc1-c1noc(-c2cccnc2)n1	19%	17%	i	i	-13%	21µM*
COC1=CC(=O)CC(C)C12Oc1c(Cl)c(OC)cc(OC)c1C2=O (centres undefined)	?	?	?	?	23µM*!	?
c1ccc(-c2nc3ccccn3c2NC2CCCC2)nc1	?	?	i	i	19%	23%
N#C/C(=C\c1c[nH]c2ccccc12)C(=O)Nc1ncc(Cc2ccc(Cl)cc2Cl)s1	?	?	?	i	?	3.3µM*
O=C(Nc1cccc(C(F)(F)F)c1)n1cc(-c2ccccn2)c(N2CCOCC2)n1	?	?	i	i	-8%	-9%
c1ccc(-c2nnc(-c3ccccn3)nc2NC2CCCCC2)cc1	?	?	?	16µM*	?	10µM*
COc1cc(C(=O)Oc2cccc(Nc3ncnc4ccccc34)c2)cc(OC)c1OC	?	-9%	?	i	13%	-3%
CC(=O)/C(=C(/O)c1ccccc1)c1nc2ccccc2[nH]1	8%	7%	i	i	-5%	-5%
COc1ccc(-n2c(SCC(=O)NCCCN3CCCC3=O)nnc2C(C)N2CCCCC2)cc1 (centres undefined)	-7%	3%	i	i	-27%	1.3µM*
CC1(C)S[C@@H]2[C@H](NC(=O)[C@H](C(=O)O)c3ccsc3)C(=O)N2[C@H]1C(=O)O	.	.	.	.	-1%	0%
Cc1ccc(NC(=S)N2CCN(CCN3C(=O)c4cccc5cccc(c45)C3=O)CC2)cc1	-19%	-3%	15µM*	i	-2%	-1%
COc1ccccc1CNc1nc(NCc2cccc(OC)c2OC)c2sccc2n1	21µM*	?	21µM*	i	.	.
CCN(CC)C(=O)CSc1ncnc2c1cnn2Cc1ccccc1	3%	9%	?	i	4%	?
O=C(Nc1ccccc1N1CCCCC1)c1cccs1	0%	15%	i	i	7%	21µM*
